The nature of assay [1]: StAR promoter reporter inhibitors, counter-screen for LRH-1 inverse agonist project, cell-based, luminescence, high throughput (AID 651611; in the data active means inhibition above about 28%). The settings on record: StAR promoter luciferase reporter counterscreen, at 3.6 µM, stronger effect = higher value. Background: The purpose of a counterscreen is to sort out artefacts and off-target activity.
The target of assay [2] is Nuclear receptor subfamily 5 group A member 2 (Homo sapiens) (UniProt O00482). Briefly: NR5A2 activity suppression in reporter cells – cell-based, luminescence, confirmation (AID 651613).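 Further: HEK293T cells co-transfected with LRH-1 and StAR promoter luciferase reporter; 0% = vehicle wells and 100% = parental cells lacking receptor.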 The settings on record: cell-based LRH-1 luciferase reporter, inverse agonism; at 3.6 µM; stronger effect = higher value. On the technique in general: In a reporter assay the amount or activity of a reporter protein is the signal.
Nuclear receptor subfamily 5 group A member 2 (Homo sapiens), sequence (O00482 whole entry, looked up): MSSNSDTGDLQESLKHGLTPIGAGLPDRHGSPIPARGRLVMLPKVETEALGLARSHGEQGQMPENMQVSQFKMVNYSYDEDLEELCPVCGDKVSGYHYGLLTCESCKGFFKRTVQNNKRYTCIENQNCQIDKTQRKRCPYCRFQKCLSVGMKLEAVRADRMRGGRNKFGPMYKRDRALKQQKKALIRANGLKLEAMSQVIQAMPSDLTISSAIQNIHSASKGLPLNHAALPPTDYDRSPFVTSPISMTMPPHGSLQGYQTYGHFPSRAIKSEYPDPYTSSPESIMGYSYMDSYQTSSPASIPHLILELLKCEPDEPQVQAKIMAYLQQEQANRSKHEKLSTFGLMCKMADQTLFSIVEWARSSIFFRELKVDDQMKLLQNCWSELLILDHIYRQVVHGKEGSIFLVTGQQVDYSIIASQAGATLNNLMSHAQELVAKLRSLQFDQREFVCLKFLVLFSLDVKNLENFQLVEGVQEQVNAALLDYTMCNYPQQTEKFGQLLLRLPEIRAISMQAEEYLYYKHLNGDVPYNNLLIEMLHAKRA

The target in assay [3] is Steroidogenic factor 1 (Homo sapiens) (UniProt Q13285). Briefly: inverse agonism at SF1 nuclear receptor – cell-based, luminescence, high throughput, counter-screen for LRH-1 inverse agonist project (AID 651614; in the data active means inhibition above about 44%;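 further: cells cotransfected with StAR promoter reporter and SF1 expression vector; 0% = vehicle on cells with receptor and 100% = vehicle on cells lacking receptor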). The settings on record: cell-based SF1 luciferase reporter, at 3.6 µM, stronger effect = higher value.
Steroidogenic factor 1 (Homo sapiens), sequence (Q13285 whole entry, looked up, the tested form may be a part): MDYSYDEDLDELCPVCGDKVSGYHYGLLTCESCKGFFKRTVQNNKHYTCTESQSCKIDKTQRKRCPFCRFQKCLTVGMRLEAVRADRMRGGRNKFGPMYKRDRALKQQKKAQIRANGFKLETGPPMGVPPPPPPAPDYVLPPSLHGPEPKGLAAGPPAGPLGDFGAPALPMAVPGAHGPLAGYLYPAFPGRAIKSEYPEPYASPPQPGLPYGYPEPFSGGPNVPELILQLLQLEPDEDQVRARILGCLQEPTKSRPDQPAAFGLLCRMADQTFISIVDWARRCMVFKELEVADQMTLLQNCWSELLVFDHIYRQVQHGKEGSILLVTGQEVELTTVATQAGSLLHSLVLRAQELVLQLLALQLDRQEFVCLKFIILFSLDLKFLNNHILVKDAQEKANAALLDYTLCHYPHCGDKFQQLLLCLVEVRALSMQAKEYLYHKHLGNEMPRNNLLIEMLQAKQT
The nature of assay [4]: compounds suppressing VP16-driven luciferase signal – cell-based, luminescence, high throughput, counter-screen for LRH-1 inverse agonist project (AID 651615; in the data active means inhibition above about 33%). To be noted: Gal4-VP16 luciferase reporter cells, at 3.6 µM, stronger effect = higher value.

Values without a mark were called inactive. Calls of active or inactive are those of the source. Unless noted, no stated cut-off is given here; in the data, active means inhibition above about 42%; inactive means the rest.

The inhibition is the change of the read-out against control, counted positive when it falls. Regarding `COc1ccc(NC(=O)CSc2nnc(Cc3ccccc3)c(=O)n2N)c(OC)c1`, the inhibition in assay [1] was 5.02%; in assay [2], 51% (active); in assay [3] it was 54.2% (active); in assay [4], 5.51%.

Consider `COc1ccc(NC(=O)c2cc(-c3cc(F)ccc3OC)n[nH]2)cc1OC`, for which the inhibition in assay [1] was 28.8% (active); in assay [2], 43.6% (active); in assay [3] it was 49.4% (active); in assay [4], 52% (active).

On to `COc1cc(NC(=O)CCl)ccc(=O)c1`, for which the inhibition in assay [1] was 47.9% (active); in assay [2], 64.7% (active); in assay [3] it was 68.2% (active); in assay [4] it was -57%.

With `COCCNc1ncnc2c1ncn2[C@H]1CN(CCc2ccccc2)C[C@@H](CO)O1`, the inhibition was 9.96% in assay [1], 28.4% in assay [2], 24.9% in assay [3] and 3.57% in assay [4].

On to `CN(C)c1ccc(NC(=O)CSc2nnc(-c3ccco3)c(-c3ccco3)n2)cc1`, for which the inhibition was 14.1% in assay [1], 54.9% (active) in assay [2], 47.8% (active) in assay [3] and -2.61% in assay [4].

In the case of `CC(=O)N1CCN(c2ccc(Oc3ccc([N+](=O)[O-])c(C(F)(F)F)c3)cc2)CC1`, the inhibition in assay [1] is 30.3% (active); in assay [2], 68.3% (active); in assay [3] it was 72.9% (active); in assay [4], 57.5% (active).

Turning to `CO/N=C/C(=N\Nc1cc(OC)cc(OC)c1)C(=O)c1ccccc1`, the inhibition is 13.2% in assay [1], 63.4% (active) in assay [2], 58.3% (active) in assay [3] and 0.16% in assay [4].

For `O=C(C(=Cc1ccccc1)CN1CCCCC1)c1ccccc1`, the inhibition was 36.4% (active) in assay [1], 66.8% (active) in assay [2], 75.1% (active) in assay [3] and 82.8% (active) in assay [4].

In the case of `CC(/C=C(\NC(=O)c1ccccc1)C(=O)N=Nc1c(O)[nH]c2ccc(C)cc12)=C\c1ccccc1`, the inhibition is 34.2% (active) in assay [1], 31.7% in assay [2], 30.2% in assay [3] and 14.1% in assay [4].

For the compound `CC(=O)Nc1ccc(NC(=O)CSc2nnc(COc3ccccc3C)n2CC2CCCO2)cc1` (stereo not drawn), the inhibition in assay [1] was 16.5%; in assay [2], 64.6% (active); in assay [3] it was 57.3% (active); in assay [4], -5.23%.

As for `S=C1Cc2ccccc2N1`, the inhibition in assay [1] is 56% (active); in assay [2], 85.9% (active); in assay [3], 79.5% (active); in assay [4] it was 53.3% (active).

In the case of `CCCCCOc1ccc(NC(=O)CSc2cccc3cccnc23)cc1`, the inhibition in assay [1] is -12.7%; in assay [2], 42.7% (active); in assay [3], 26.9%; in assay [4] it was -9.81%.

Consider `CCOc1ccc(NC(=O)CSc2nc3[nH]ncc3c(=O)[nH]2)cc1`, for which the inhibition was 8.84% in assay [1], 56.8% (active) in assay [2], 43.5% (active) in assay [3] and -6.78% in assay [4].

For `COc1cccc2c1C1COC3C4CC(C(=O)O)C(C(C2)N13)N4C` (stereo not drawn), the inhibition in assay [1] is 29.8% (active); in assay [2], 45.4% (active); in assay [3], 72.3% (active); in assay [4], -10.2%.

As to `S=C(NCc1ccccc1)Nc1ccncc1`, the inhibition in assay [1] was 9.38%; in assay [2] it was 37%; in assay [3], 47.3% (active); in assay [4], 13.1%.

As to `COc1cc2c3c(cccc3c1)C(=O)N(CCN1CCCC1)C2=O`, the inhibition is 12.7% in assay [1], 72.8% (active) in assay [2], 49.7% (active) in assay [3] and 70.9% (active) in assay [4].

Turning to `CCOc1ccc(CCNC(=O)COC(=O)c2cc(S(=O)(=O)N3CCOCC3)ccc2F)cc1OCC`, the inhibition in assay [1] was 5.25%; in assay [2], 53.2% (active); in assay [3], 57.1% (active); in assay [4], -4.44%.

On to `Cc1cc(C)nc(N/N=C/c2ccc([N+](=O)[O-])o2)n1`, for which the inhibition in assay [1] is 8.46%; in assay [2], 57.7% (active); in assay [3] it was 42.5%; in assay [4], -4.48%.

As to `Cc1cc2ccccn2c1C(=O)c1ccc([N+](=O)[O-])o1`, the inhibition in assay [1] was 41% (active); in assay [2], 68.3% (active); in assay [3], 62.2% (active); in assay [4] it was -0.71%.

Turning to `COc1ccc(CCNC(=O)CSc2nnc(CNC(=O)c3cccs3)o2)cc1OC`, the inhibition in assay [1] is 4.32%; in assay [2] it was 56.7% (active); in assay [3], 50% (active); in assay [4], 1.47%.

With `COCc1cc(C)nc(SCC(=O)Nc2cc3c(cc2C#N)OCO3)c1C#N`, the inhibition in assay [1] was -4.84%; in assay [2], 45.3% (active); in assay [3], 47.2% (active); in assay [4], -12.4%.

On to `O=C(COC(=O)C1CCCCC1)NCCc1ccccc1`, for which the inhibition in assay [1] is 3.93%; in assay [2], 50.9% (active); in assay [3] it was 41.5%; in assay [4], -5.95%.

For `CCC(NC(=O)CCl)c1ccc(C)cc1` (stereo not drawn), the inhibition in assay [1] was 29.5% (active); in assay [2] it was 67.3% (active); in assay [3], 53.9% (active); in assay [4], -27.2%.

Turning to `COc1ccc2c(c1)CCN(C(=O)CCl)C2C1C(=O)CCCC1=O` (stereo not drawn), the inhibition in assay [1] is 10.2%; in assay [2], 59% (active); in assay [3], 54.4% (active); in assay [4] it was -6.95%.

Consider `COc1ccc(/C=N/NC(=O)c2cc(-c3ccc(C)cc3C)nc3ccccc23)cc1COC(C)=O`, for which the inhibition in assay [1] is 1.71%; in assay [2], 52.8% (active); in assay [3] it was 50.6% (active); in assay [4], -17.4%.

With `COC(=O)c1ccc(NC(=O)CSc2nc3ncccc3[nH]2)cc1`, the inhibition in assay [1] is -4.1%; in assay [2], 50.8% (active); in assay [3], 52.6% (active); in assay [4] it was -13.4%.

For the compound `O=C(Nc1nc(-c2ccccn2)cs1)c1ccc([N+](=O)[O-])o1`, the inhibition in assay [1] was 32% (active); in assay [2], 69.5% (active); in assay [3], 77.7% (active); in assay [4], 16.4%.

For the origin of these results see PubChem BioAssay.
